The values that follow come from PubChem BioAssay (NCI).

The panel holds about 79,000 compounds, 15% with a hit somewhere; the sample as a whole holds those more often. Active and inactive are the calls of the source. No stated cut-off is given here; in the data, active means growth inhibition above about 70%; inactive means the rest.

The nature of one experiment: NCI Yeast Anticancer Drug Screen. Data for the rad50 strain (AID 155).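 Further: 0% = growth of vehicle-only cultures of the same strain.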 To be noted: S. cerevisiae rad50 strain growth inhibition; at 50.0 µM; active compounds read high. In short, it runs like this:
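Relative growth inhibition (compound vs vehicle) was measured in yeast with a defined repair-gene alteration.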
Regarding `CO/C=C1/CCc2c(ccc3cc(OC)ccc23)C1=O`, the growth inhibition is -1.5% (inactive).

Turning to `CC(C)(C)c1ccccc1OC(=O)Nc1ccc(F)cc1`, the growth inhibition was 3.65% (inactive).

On to `CC1(C)CC(OP(=O)(c2ccccc2)c2ccccc2)CC(C)(C)N1O`, for which the growth inhibition was 5.25% (inactive).

Consider `O=C(NC1(C(=O)Oc2ccc([N+](=O)[O-])cc2)CCCC1)OCc1ccccc1`, for which the growth inhibition was 7.25% (inactive).

In the case of `N#CCCSc1nnc(N)s1`, the growth inhibition was -7.85% (inactive).

Turning to `CCCCCC(=O)c1ccc2[nH]c3c(C)cc([N+](=O)[O-])c(C)c3c2c1`, the growth inhibition was 3.65% (inactive).

Consider `Cc1ccc(S(=O)(=O)OC2CCCC2OS(=O)(=O)c2ccc(C)cc2)cc1` (configuration not stated), for which the growth inhibition was 0.2% (inactive).

`CCN(c1ccccc1)c1cc2c(cc1[N+](=O)[O-])no[n+]2[O-]`: the growth inhibition was 97.1% (active).

With `Nc1ccc2c(c1)CC1CC(=O)NN=C21` (configuration not stated), the growth inhibition was 29.5% (inactive).

With `Nc1ccc2ccccc2c1Cl`, the growth inhibition is -9.05% (inactive).

`N#CC(C#N)C1c2ccccc2Oc2ccccc21`: the growth inhibition is 7.1% (inactive).

In the case of `Nc1nc(N)nc(-c2cc(Br)c(N)c(Br)c2)n1`, the growth inhibition was -2.55% (inactive).

As for `Cc1c(C(=O)O)c(-c2ccc([N+](=O)[O-])cc2)c(C=O)n1-c1ccccc1`, the growth inhibition was -4.9% (inactive).

In the case of `O=C(O)c1cccc(F)c1C(=O)O`, the growth inhibition is -4.5% (inactive).

As for `CCOC(=O)N1Cc2cc3ccccc3nc2C1CC(=O)O` (configuration not stated), the growth inhibition is -14.8% (inactive).

Consider `C[N+](C)=c1ccc2nc3ccc(N)cc3sc-2c1`, for which the growth inhibition was -84.8% (inactive).

As to `CCCCCCCCCC1OC(C)C(C)O1` (configuration not stated), the growth inhibition was 24.6% (inactive).

As to `N#CC(c1ccc(N)cc1)c1ccc(F)cc1` (configuration not stated), the growth inhibition was 15.6% (inactive).

As for `CN(C)S(=O)(=O)c1cccc([N+](=O)[O-])c1`, the growth inhibition was 17.5% (inactive).

Regarding `CCOC(=O)C(NC(=O)c1ccccc1)(C(=O)OCC)c1ccccn1`, the growth inhibition is 8.55% (inactive).

Consider `CN(C)N=Nc1ccc(Cl)cc1C(=O)O`, for which the growth inhibition is 14.8% (inactive).

Take `Nc1ccc2[nH]c(=O)c(=O)[nH]c2c1`: the growth inhibition is 2% (inactive).

Another experiment is described as follows: NCI Yeast Anticancer Drug Screen. Data for the mec2-1 strain (AID 157). To be noted: S. cerevisiae mec2-1 strain, at 50.0 µM, active compounds read high. In short, it runs like this:
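Strain: mec2-1 (DNA repair/cell cycle alteration). Compound exposure, then growth measured; inhibition expressed relative to vehicle.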
Take `COC1OC(=O)c2ccccc21` (configuration not stated): the growth inhibition was -16.2% (inactive).

On to `CC(C)c1ccc(CN)cc1`, for which the growth inhibition was -39.2% (inactive).

As for `Cc1cnc2cccc(C)c2c1Cl`, the growth inhibition was 0.05% (inactive).

In the case of `COC(=O)C1=C(C(=O)OC)P2(C)(C)OC(c3ccccc3)CN2C1(c1ccccc1)c1ccccc1` (configuration not stated), the growth inhibition was 9.15% (inactive).

In the case of `COC(=O)C1C(=C(c2ccccc2)c2ccccc2)C1c1ccccc1` (configuration not stated), the growth inhibition was -15.2% (inactive).

With `Nc1ccc(NC(=O)Nc2ccc(N)cc2)cc1`, the growth inhibition was 4.3% (inactive).

Regarding `CN(C)c1ccc(/C=N\NC(=S)NN2CCN(NC(=S)N/N=C\c3ccc(N(C)C)cc3)CC2)cc1`, the growth inhibition is 11.1% (inactive).

For `O=C(NNC(=S)Nc1ccccc1)c1nsc2ccccc12`, the growth inhibition is 12.2% (inactive).

For the compound `COC(=O)c1ccc(/C=C2\Oc3ccccc3C2=O)cc1`, the growth inhibition was -62.2% (inactive).

Regarding `CCOc1ccc(N=Cc2c3ccccc3nc3ccccc23)cc1`, the growth inhibition is 14.5% (inactive).

As to `O=C(Nc1ccccc1F)c1c(O)nc2sccn2c1=O`, the growth inhibition is -2.8% (inactive).

Consider `O=C(C=c1sc(=CC(=O)c2ccccc2)s1)c1ccccc1`, for which the growth inhibition was -4.35% (inactive).

With `CC(=O)NC1CC(C)(C)NC(C)(C)C1`, the growth inhibition was -30.2% (inactive).

For the compound `COc1cc2c(c3c1CCC(C)(C)O3)Cc1c(cc(OC)c(OC)c1CCC(C)(C)O)O2`, the growth inhibition is -3.9% (inactive).

On to `CC1(C)C=C(C(=O)ON2C(=O)CCC2=O)C(C)(C)N1O`, for which the growth inhibition is -25.9% (inactive).

With `CC12CCC(CC1C(=O)O)C2` (configuration not stated), the growth inhibition is 16.3% (inactive).

In the case of `O=C(O)/C=C(\CC(=O)O)C(=O)O`, the growth inhibition was 11.9% (inactive).

Consider `CC(=O)Nc1ccc(S(=O)(=O)Nc2cccc3ccccc23)cc1`, for which the growth inhibition was 7.4% (inactive).

Turning to `CO/C=C1/CCc2c(ccc3cc(OC)ccc23)C1=O`, the growth inhibition was -8.75% (inactive).

With `CC(C)(C)c1ccccc1OC(=O)Nc1ccc(F)cc1`, the growth inhibition is 7.1% (inactive).

With `CC1(C)CC(OP(=O)(c2ccccc2)c2ccccc2)CC(C)(C)N1O`, the growth inhibition was 12.8% (inactive).

`O=C(NC1(C(=O)Oc2ccc([N+](=O)[O-])cc2)CCCC1)OCc1ccccc1`: the growth inhibition was 20.2% (inactive).

In the case of `N#CCCSc1nnc(N)s1`, the growth inhibition was -7.9% (inactive).

In the case of `CCCCCC(=O)c1ccc2[nH]c3c(C)cc([N+](=O)[O-])c(C)c3c2c1`, the growth inhibition was -35.6% (inactive).

On to `Cc1ccc(S(=O)(=O)OC2CCCC2OS(=O)(=O)c2ccc(C)cc2)cc1` (configuration not stated), for which the growth inhibition was 14.5% (inactive).

For `CCN(c1ccccc1)c1cc2c(cc1[N+](=O)[O-])no[n+]2[O-]`, the growth inhibition was 96.9% (active).

Regarding `Nc1ccc2c(c1)CC1CC(=O)NN=C21` (configuration not stated), the growth inhibition is 9.95% (inactive).

`Nc1ccc2ccccc2c1Cl`: the growth inhibition was -38.5% (inactive).

Consider `N#CC(C#N)C1c2ccccc2Oc2ccccc21`, for which the growth inhibition was -8.55% (inactive).

In the case of `Nc1nc(N)nc(-c2cc(Br)c(N)c(Br)c2)n1`, the growth inhibition was -7.45% (inactive).

On to `Cc1c(C(=O)O)c(-c2ccc([N+](=O)[O-])cc2)c(C=O)n1-c1ccccc1`, for which the growth inhibition was 10.9% (inactive).

`O=C(O)c1cccc(F)c1C(=O)O`: the growth inhibition is -3.65% (inactive).

Turning to `CCOC(=O)N1Cc2cc3ccccc3nc2C1CC(=O)O` (configuration not stated), the growth inhibition is 11.9% (inactive).

`C[N+](C)=c1ccc2nc3ccc(N)cc3sc-2c1`: the growth inhibition was -59.5% (inactive).

`CCCCCCCCCC1OC(C)C(C)O1` (configuration not stated): the growth inhibition is 7.55% (inactive).

For `N#CC(c1ccc(N)cc1)c1ccc(F)cc1` (configuration not stated), the growth inhibition is -16.8% (inactive).

In the case of `CN(C)S(=O)(=O)c1cccc([N+](=O)[O-])c1`, the growth inhibition was 7.5% (inactive).

As for `CCOC(=O)C(NC(=O)c1ccccc1)(C(=O)OCC)c1ccccn1`, the growth inhibition is -13.5% (inactive).

With `CN(C)N=Nc1ccc(Cl)cc1C(=O)O`, the growth inhibition was 12.3% (inactive).

With `Nc1ccc2[nH]c(=O)c(=O)[nH]c2c1`, the growth inhibition is 14.7% (inactive).
